# Data from PubChem BioAssay (EPA / NIEHS).
# Activity calls are given as the source filed them. How the source made its calls: active means hit-call score of the fitted dose curve at least 0.9, where 1 is the maximum; inactive means score below 0.9.
# Assay: Tanguay_ZF_120hpf_MUSC: Oregon State University Tanguay Lab 120 Hour Post-fertilization zebrafish Assay for Muscle Malformation (AID 2284401)
# Method in brief: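 Scored as a binary brightfield endpoint at 120 hpf, fitted versus DMSO. Single dechorionated wild-type (Tropical 5D) zebrafish embryos per well, statically exposed at 28C from 6 hpf onward with final DMSO 0.64%.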
structure (smiles),measurement,value
C=CC(=O)OCCC(F)(F)C(F)(F)C(F)(F)C(F)(F)C(F)(F)C(F)(F)C(F)(F)C(F)(F)F,outcome,inactive
